Experiment [1] can be described thus: CEETOX_H295R_PROG: CeeTox H295R High-throughput Steroidogenesis Assay for Progesterone (PROG) (AID 2283442).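 As to AC50: human H295R adrenal cells primed with 10 µM forskolin before dosing; progesterone secreted into medium by H295R cells measured by HPLC-MS/MS.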 The settings on record: actives raise or lower the signal. The procedure, abridged: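 Steps: seed H295R cells and let them adhere overnight; prime 48 h with 10 uM forskolin; dose with compound in DMSO at 0.1% final for 48 h; extract medium steroids with MTBE; measure progesterone by LC-MS/MS. MTT viability was run in the same wells.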

Read-out in experiment [2]: Tumor necrosis factor receptor superfamily member 6 (Homo sapiens) (UniProt P25445)
Description: LTEA_HepaRG_FAS: Life Technologies and Expression Analysis (LTEA) Assay for Fas cell surface death receptor (FAS) using HepaRG (AID 2283447). The settings on record: mRNA level, 48 h; actives raise or lower the signal. The procedure, abridged: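 FAS transcript level was measured by TaqMan qRT-PCR against three housekeeping genes after 48 h chemical exposure. Cells were HepaRG, 0.5% DMSO vehicle, with a top concentration of 100 uM and half-log dilutions over eight points, in duplicate.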

Read-out in experiment [3]: Fatty acid synthase (Homo sapiens) (UniProt P49327)
In words: LTEA_HepaRG_FASN: Life Technologies and Expression Analysis (LTEA) Assay for Fatty Acid Synthase (FASN) using HepaRG (AID 2283448).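 As to AC50: differentiated human HepaRG liver cells in serum-free induction medium.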 Particulars: mRNA level, 48 h; actives raise or lower the signal. The procedure, abridged:
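Cells were plated, cultured 48 h, switched to serum-free induction medium, then dosed in duplicate (max 100 uM, half-log dilutions, 0.5% DMSO) for 48 h. RNA was then isolated and FASN quantified by qRT-PCR.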

Read-out in experiment [4]: Cyclin D2 (CCND2), CCND2 (gene 894)
In words: LTEA_HepaRG_CCND2: Life Technologies and Expression Analysis (LTEA) Assay for Cyclin D2 (CCND2) using HepaRG (AID 2283449). Particulars: mRNA level, 48 h; actives raise or lower the signal. The procedure, abridged:
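CCND2 transcript levels, quantified by qRT-PCR and normalised to three housekeeping genes, were fitted bidirectionally against 0.5% DMSO. HepaRG cultures were dosed 48 h in duplicate with an 8-point half-log series up to 100 uM.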

Read-out in experiment [5]: Cyclin Dependent Kinase Inhibitor 1A (CDKN1A), CDKN1A (gene 1026)
Description: LTEA_HepaRG_CDKN1A: Life Technologies and Expression Analysis (LTEA) Assay for Cyclin Dependent Kinase Inhibitor 1A (CDKN1A) using HepaRG (AID 2283450). Particulars: mRNA level, 48 h; actives raise or lower the signal. In outline:
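Read-out is CDKN1A mRNA by TaqMan qRT-PCR, normalized to three housekeeping genes and fitted in both directions against the DMSO baseline. Human HepaRG cells were treated 48 h with test chemicals up to 100 uM in half-log steps, 0.5% DMSO.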

Read-out in experiment [6]: Cyclin D1 (CCND1), CCND1 (gene 595)
Description: LTEA_HepaRG_CCND1: Life Technologies and Expression Analysis (LTEA) Assay for Cyclin D1 (CCND1) using HepaRG (AID 2283451). The settings on record: mRNA level, 48 h; actives raise or lower the signal. The procedure, abridged:
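HepaRG plated 48 h, medium switched to serum-free induction medium, chemicals added in duplicate (top 100 uM, half-log steps, 0.5% DMSO) for 48 h, cells lysed, RNA measured by TaqMan qRT-PCR.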

Read-out in experiment [7]: catalase (CAT), CAT (gene 847)
In words: LTEA_HepaRG_CAT: Life Technologies and Expression Analysis (LTEA) Assay for catalase (CAT) using HepaRG (AID 2283452). Particulars: mRNA level, 48 h; actives raise or lower the signal. The procedure, abridged: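 Expression of CAT was quantified by TaqMan qRT-PCR with ACTB/GAPDH/POLR2A normalization after 48 h chemical exposure of HepaRG. Eight-point half-log series, top 100 uM, in 0.5% DMSO; gain or loss fitted against vehicle.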

Read-out in experiment [8]: flavin-containing dimethylaniline monooxygenases 3 (FMO3), FMO3 (gene 2328)
Description: LTEA_HepaRG_FMO3: Life Technologies and Expression Analysis (LTEA) Assay for flavin-containing dimethylaniline monooxygenases 3 (FMO3) using HepaRG (AID 2283453).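 As to AC50: differentiated human HepaRG liver cells in serum-free induction medium.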 Particulars: mRNA level, 48 h; actives raise or lower the signal. The procedure, abridged:
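FMO3 transcript quantified by TaqMan qRT-PCR against three housekeeping genes after 48 h chemical exposure of HepaRG cells. Eight-point half-log series, top 100 uM, 0.5% DMSO vehicle; phenobarbital 1mM induction control; up- or down-regulation fitted.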

Read-out in experiment [9]: Cytochrome P450 (CYP1A1), CYP1A1 (gene 1543)
In words: LTEA_HepaRG_CYP1A1: Life Technologies and Expression Analysis (LTEA) Assay for Cytochrome P450 (CYP1A1) using HepaRG (AID 2283454). Particulars: mRNA level, 48 h; actives raise or lower the signal. In outline: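 HepaRG, 48 h post-plating switched to serum-free induction medium; 8-pt conc-response (top 100 uM, half-log, 0.5% DMSO), duplicates, 48 h. Lysis in RLT, TaqMan qRT-PCR for CYP1A1; gain or loss vs DMSO.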

Read-out in experiment [10]: Forkhead box O1 (FOXO1), FOXO1 (gene 2308)
In words: LTEA_HepaRG_FOXO1: Life Technologies and Expression Analysis (LTEA) Assay for Forkhead box O1 (FOXO1) using HepaRG (AID 2283456). The settings on record: mRNA level, 48 h; actives raise or lower the signal. In outline:
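FOXO1 transcript quantified by qRT-PCR after 48 h chemical exposure (top 100 uM, half-log steps, 0.5% DMSO) of HepaRG cells, housekeeping-normalized (ACTB/GAPDH/POLR2A). Changes fitted in both directions relative to vehicle.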

Read-out in experiment [11]: growth arrest and DNA damage 45 (GADD45A), GADD45A (gene 1647)
In words: LTEA_HepaRG_GADD45A: Life Technologies and Expression Analysis (LTEA) Assay for growth arrest and DNA damage 45 (GADD45A) using HepaRG (AID 2283458). Particulars: mRNA level, 48 h; actives raise or lower the signal. In outline:
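Transcript induction or loss, quantified by TaqMan qRT-PCR against three housekeeping genes, is the read-out. HepaRG cells received chemicals for 48 h across eight half-log concentrations from 100 uM in 0.5% DMSO; gain and loss fitted relative to DMSO.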

Read-out in experiment [12]: Forkhead box O3 (FOXO3), FOXO3 (gene 2309)
Description: LTEA_HepaRG_FOXO3: Life Technologies and Expression Analysis (LTEA) Assay for Forkhead box O3 (FOXO3) using HepaRG (AID 2283459). The settings on record: mRNA level, 48 h; actives raise or lower the signal. In outline:
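FOXO3 transcript measured by qRT-PCR (normalized to ACTB, GAPDH, POLR2A) after 48 h exposure of HepaRG cells in serum-free induction medium. Duplicates, eight half-log concentrations up to 100 uM, 0.5% DMSO; gain or loss fitted against DMSO.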

Read-out in experiment [13]: ABC Transporter (ABCB1), ABCB1 (gene 5243)
Description: LTEA_HepaRG_ABCB1: Life Technologies and Expression Analysis (LTEA) Assay for ABC Transporter (ABCB1) using HepaRG (AID 2283460). Particulars: mRNA level, 48 h; actives raise or lower the signal. The procedure, abridged: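 ABCB1 transcript level measured by TaqMan qRT-PCR against three housekeeping genes after 48 h chemical exposure of differentiated HepaRG cells. Top concentration 100 uM, half-log steps, eight points, 0.5% DMSO vehicle; bidirectional fit relative to DMSO.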

Read-out in experiment [14]: growth arrest and DNA damage 45 (GADD45B), GADD45B (gene 4616)
In words: LTEA_HepaRG_GADD45B: Life Technologies and Expression Analysis (LTEA) Assay for growth arrest and DNA damage 45 (GADD45B) using HepaRG (AID 2283461). The settings on record: mRNA level, 48 h; actives raise or lower the signal. In outline: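 HepaRG, ~100,000 cells/well, 48 h plating; serum-free induction medium; cpd 100 uM top, half-log x8, 0.5% DMSO, duplicate, 48 h; lysis in RLT, RNA isolation, qRT-PCR; norm ACTB/GAPDH/POLR2A; bidirectional fit vs DMSO.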

Read-out in experiment [15]: ABC Transporter (ABCC3), ABCC3 (gene 8714)
In words: LTEA_HepaRG_ABCC3: Life Technologies and Expression Analysis (LTEA) Assay for ABC Transporter (ABCC3) using HepaRG (AID 2283462). Particulars: mRNA level, 48 h; actives raise or lower the signal. In outline: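 Human HepaRG, 48 h dosing, 8-pt half-log series from 100 uM, 0.5% DMSO vehicle, duplicates. ABCC3 mRNA by TaqMan qRT-PCR, housekeeping-normalized; bidirectional curve fit vs DMSO.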

Read-out in experiment [16]: ABC Transporter (ABCB11), ABCB11 (gene 8647)
In words: LTEA_HepaRG_ABCB11: Life Technologies and Expression Analysis (LTEA) Assay for ABC Transporter (ABCB11) using HepaRG (AID 2283463). Particulars: mRNA level, 48 h; actives raise or lower the signal. In outline:
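ABCB11 transcript levels quantified by TaqMan qRT-PCR against three housekeeping genes after 48 h chemical exposure of HepaRG cultures. Concentrations up to 100 uM in half-log steps, 0.5% DMSO vehicle; both induction and suppression scored.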

Read-out in experiment [17]: Broad substrate specificity ATP-binding cassette transporter ABCG2 (Homo sapiens) (UniProt Q9UNQ0)
In words: LTEA_HepaRG_ABCG2: Life Technologies and Expression Analysis (LTEA) Assay for ABC Transporter (ABCG2) using HepaRG (AID 2283465). Particulars: mRNA level, 48 h; actives raise or lower the signal. The procedure, abridged: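 ABCG2 transcript was quantified by TaqMan qRT-PCR against three housekeeping genes in HepaRG cells. Cells were treated in duplicate for 48 h across an 8-point half-log series up to 100 uM, with 0.5% DMSO vehicle. Gain or loss versus DMSO was fit.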

Experiment [18] can be described thus: CEETOX_H295R_TESTO: CeeTox H295R High-throughput Steroidogenesis Assay for Testosterone (TESTO) (AID 2283457). The settings on record: actives raise or lower the signal. In outline: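 H295R, passage ≤10, 48 h dosing; media extracted with MTBE → HPLC-MS/MS for testosterone; 7-pt standard curve sets LLOQ/ULOQ; bidirectional fit vs DMSO; MTT viability same wells.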

Read-out in experiment [19]: ABC Transporter (ABCC2), ABCC2 (gene 1244)
Description: LTEA_HepaRG_ABCC2: Life Technologies and Expression Analysis (LTEA) Assay for ABC Transporter (ABCC2) using HepaRG (AID 2283464). Particulars: mRNA level, 48 h; actives raise or lower the signal. The procedure, abridged: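 HepaRG, 48 h post-plating; serum-free induction medium; cpd 8-pt, 100 uM top, half-log, 0.5% DMSO, duplicate, 48 h. Readout: ABCC2 mRNA by qRT-PCR, norm. ACTB/GAPDH/POLR2A. Bidirectional fit vs DMSO baseline.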

Read-out in experiment [20]: CFLAR gene, CFLAR (gene 8837)
Description: LTEA_HepaRG_CFLAR: Life Technologies and Expression Analysis (LTEA) Assay for CFLAR gene using HepaRG (AID 2283455). Particulars: mRNA level, 48 h; actives raise or lower the signal. In outline: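 Transcript level by qRT-PCR (normalized to ACTB, GAPDH and POLR2A) after 48 h chemical exposure of HepaRG cells, top concentration 100 uM with half-log steps, 0.5% DMSO vehicle, duplicates; fitted bidirectionally against DMSO baseline.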

Activity calls are given as the source filed them. The calls were made as follows: active = hit-call score of the fitted dose curve at least 0.9, where 1 is the maximum; inactive = score below 0.9.

From PubChem BioAssay (EPA / NIEHS) come the findings set out here.

Chain of Broad substrate specificity ATP-binding cassette transporter ABCG2 (Homo sapiens) (Q9UNQ0 whole entry, looked up): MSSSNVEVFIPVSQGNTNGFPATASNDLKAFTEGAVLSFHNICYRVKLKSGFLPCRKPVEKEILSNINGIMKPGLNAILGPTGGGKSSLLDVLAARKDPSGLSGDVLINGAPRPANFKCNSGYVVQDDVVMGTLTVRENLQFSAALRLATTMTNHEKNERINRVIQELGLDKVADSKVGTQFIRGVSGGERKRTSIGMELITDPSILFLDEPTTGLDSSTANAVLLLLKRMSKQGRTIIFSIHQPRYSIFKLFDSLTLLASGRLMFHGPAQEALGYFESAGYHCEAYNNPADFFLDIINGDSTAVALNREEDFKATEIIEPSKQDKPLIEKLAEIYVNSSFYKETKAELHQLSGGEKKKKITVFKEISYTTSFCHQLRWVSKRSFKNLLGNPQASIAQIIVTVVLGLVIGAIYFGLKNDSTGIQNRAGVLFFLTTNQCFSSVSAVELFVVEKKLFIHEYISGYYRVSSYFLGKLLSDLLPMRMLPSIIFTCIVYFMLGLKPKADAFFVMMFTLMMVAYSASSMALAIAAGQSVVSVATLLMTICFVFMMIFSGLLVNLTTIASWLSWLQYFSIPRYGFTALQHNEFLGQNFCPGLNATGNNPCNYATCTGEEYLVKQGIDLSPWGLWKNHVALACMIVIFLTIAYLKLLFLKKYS
Chain of Fatty acid synthase (Homo sapiens) (P49327 whole entry, looked up): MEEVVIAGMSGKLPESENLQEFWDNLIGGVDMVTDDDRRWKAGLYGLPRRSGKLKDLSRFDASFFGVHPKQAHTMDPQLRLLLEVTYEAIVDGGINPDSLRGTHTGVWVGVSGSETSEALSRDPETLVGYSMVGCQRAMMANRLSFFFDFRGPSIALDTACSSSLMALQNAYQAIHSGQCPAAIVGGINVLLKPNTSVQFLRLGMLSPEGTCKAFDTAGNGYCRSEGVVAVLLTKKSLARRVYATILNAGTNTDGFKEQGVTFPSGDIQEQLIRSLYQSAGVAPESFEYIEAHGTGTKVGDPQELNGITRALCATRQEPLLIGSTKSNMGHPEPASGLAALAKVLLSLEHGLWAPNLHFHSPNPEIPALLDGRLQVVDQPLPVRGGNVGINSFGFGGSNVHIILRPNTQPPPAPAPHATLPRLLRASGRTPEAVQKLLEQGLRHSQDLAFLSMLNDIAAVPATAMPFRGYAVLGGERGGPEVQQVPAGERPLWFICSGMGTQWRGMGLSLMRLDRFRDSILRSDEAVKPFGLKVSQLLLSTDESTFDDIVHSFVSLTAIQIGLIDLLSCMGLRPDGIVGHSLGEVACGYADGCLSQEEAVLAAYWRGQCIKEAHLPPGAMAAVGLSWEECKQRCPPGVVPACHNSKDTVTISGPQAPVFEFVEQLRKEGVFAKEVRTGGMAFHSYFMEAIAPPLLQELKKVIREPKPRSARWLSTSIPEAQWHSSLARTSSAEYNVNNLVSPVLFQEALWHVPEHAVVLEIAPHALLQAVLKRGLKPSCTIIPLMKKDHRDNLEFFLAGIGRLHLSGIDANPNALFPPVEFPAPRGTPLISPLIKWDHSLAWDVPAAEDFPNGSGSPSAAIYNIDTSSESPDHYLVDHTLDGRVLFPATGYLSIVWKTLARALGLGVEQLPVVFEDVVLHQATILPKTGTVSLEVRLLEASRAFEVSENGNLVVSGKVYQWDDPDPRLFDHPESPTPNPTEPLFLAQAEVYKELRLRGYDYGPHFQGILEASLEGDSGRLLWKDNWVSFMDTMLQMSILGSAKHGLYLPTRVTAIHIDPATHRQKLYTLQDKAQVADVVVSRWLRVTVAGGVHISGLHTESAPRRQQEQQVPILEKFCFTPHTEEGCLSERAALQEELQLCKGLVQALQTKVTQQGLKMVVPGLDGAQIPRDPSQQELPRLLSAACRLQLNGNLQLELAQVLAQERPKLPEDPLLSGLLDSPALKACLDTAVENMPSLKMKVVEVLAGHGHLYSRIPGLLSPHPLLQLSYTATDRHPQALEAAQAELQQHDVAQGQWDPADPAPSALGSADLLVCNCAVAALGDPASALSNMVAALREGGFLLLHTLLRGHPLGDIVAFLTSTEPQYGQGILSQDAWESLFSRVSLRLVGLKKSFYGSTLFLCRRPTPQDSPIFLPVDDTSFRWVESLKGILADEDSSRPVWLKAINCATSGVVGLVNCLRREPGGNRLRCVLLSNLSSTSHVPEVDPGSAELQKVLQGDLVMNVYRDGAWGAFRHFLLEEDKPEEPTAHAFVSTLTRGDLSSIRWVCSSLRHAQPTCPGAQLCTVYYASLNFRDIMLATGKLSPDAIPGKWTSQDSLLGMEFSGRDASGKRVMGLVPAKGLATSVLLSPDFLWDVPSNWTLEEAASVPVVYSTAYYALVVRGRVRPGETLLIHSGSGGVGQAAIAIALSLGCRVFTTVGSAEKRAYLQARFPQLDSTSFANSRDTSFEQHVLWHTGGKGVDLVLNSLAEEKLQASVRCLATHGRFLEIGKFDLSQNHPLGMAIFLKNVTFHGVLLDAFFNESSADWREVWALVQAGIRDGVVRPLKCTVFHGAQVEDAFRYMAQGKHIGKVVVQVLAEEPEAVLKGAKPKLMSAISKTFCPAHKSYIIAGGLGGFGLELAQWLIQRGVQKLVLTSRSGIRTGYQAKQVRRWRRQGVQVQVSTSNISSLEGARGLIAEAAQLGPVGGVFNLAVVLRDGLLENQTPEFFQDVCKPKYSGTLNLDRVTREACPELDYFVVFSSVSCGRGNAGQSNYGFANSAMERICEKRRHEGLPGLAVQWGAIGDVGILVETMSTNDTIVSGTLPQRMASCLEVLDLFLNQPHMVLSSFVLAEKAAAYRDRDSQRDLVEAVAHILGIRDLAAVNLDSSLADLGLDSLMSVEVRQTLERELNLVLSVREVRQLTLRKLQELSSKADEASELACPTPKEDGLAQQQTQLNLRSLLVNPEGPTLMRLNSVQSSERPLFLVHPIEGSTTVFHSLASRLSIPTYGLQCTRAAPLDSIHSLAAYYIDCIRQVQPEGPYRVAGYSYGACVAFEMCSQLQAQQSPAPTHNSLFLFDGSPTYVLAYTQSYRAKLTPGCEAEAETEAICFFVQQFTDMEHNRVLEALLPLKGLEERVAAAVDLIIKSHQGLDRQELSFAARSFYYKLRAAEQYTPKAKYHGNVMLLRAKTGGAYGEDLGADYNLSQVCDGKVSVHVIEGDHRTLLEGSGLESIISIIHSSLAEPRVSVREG

With `Nc1ccc(Nc2ccccc2)cc1`, the molecule was called inactive in [1], in experiment [2], in experiment [3], in experiment [4], in experiment [5] and in [6]. Besides, the molecule was called inactive in experiment [7], in [10], in experiment [11], in experiment [12], in [13] and in [15]. Further, the molecule was classed as inactive in experiment [17]. For the same molecule, the AC50 (in general, the concentration giving half of the maximal activity seen) in experiment [8] was 50 µM (active); in experiment [9] it was 10.9 µM (active); in experiment [14], 63.2 µM (active); in experiment [16], 69.2 µM (active).
`O=C(O)c1cccc(N(Cc2cccnc2)c2ccc(OC(F)F)c(OC(F)F)c2)c1`: the molecule was called inactive in [1], in experiment [2], in experiment [5], in [6], in [7] and in [8]. Besides, the molecule was called inactive in experiment [10], in experiment [18], in experiment [11], in experiment [12], in experiment [14] and in [15]. In addition, the molecule was classed as inactive in [19] and in [17]. Moreover, the AC50 in [3] is 81.3 µM (active); in [4], 0.00643 µM (active); in experiment [9] it was 50 µM (active); in experiment [13] it was 50 µM (active); in experiment [16] it was 90.6 µM (active).
Consider `CCC(C)(C)C(=O)O[C@H]1C[C@@H](C)C=C2C=C[C@H](C)[C@H](CC[C@@H]3C[C@@H](O)CC(=O)O3)[C@H]21`, for which the AC50 in [1] was 0.24 µM (active); in experiment [3] it was 10.9 µM (active); in [13] it was 31.7 µM (active); in [16] it was 50 µM (active). Further, the outcome in experiment [2], in experiment [4], in experiment [5], in experiment [6], in experiment [7] and in [8] was inactive. The molecule was classed as inactive in experiment [20], in experiment [10], in experiment [11], in experiment [12], in experiment [14] and in experiment [15]. Besides, the molecule was classed as inactive in [19] and in experiment [17].
